Test results: PubChem BioAssay (NCI)
The panel holds about 83,000 compounds, 20% with a hit somewhere; the sample as a whole holds those more often.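 How to read the values: 0–100, growth inhibition (40 = 60% inhibited); 0, no net growth; -100 to 0, cell death (-40 = 40% of starting cells died; -100 = all dead).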 A number with no mark means an inactive call. Calls of active or inactive are those of the source.

System: HCC-2998 colon
Experiment: NCI-60 one-dose screen, 48 h (100 = growth as untreated, 0 = no growth, -100 = all killed)
Details: 10 µM unless noted
Experimental: Growth inhibition of the HCC-2998 human tumor cell line is measured as a screen for anti-cancer activity. Cells are grown in 96 well plates and exposed to the test compound for 48 hours. Compounds are tested at a single concentration, which is 10^-5 M for most compounds. The reported endpoint is percent growth (GI% or GIPRCNT), where numbers from 0 - 100% represent growth inhibition, and numbers from -100% - 0 represent cell death. For example, a value of 40 represents 60% growth inhibition. A value of 0 means no net growth occurred over the course of the experiment. A value of -40 indicates 40% of cells at the beginning of the experiment died by the end of the experiment. A value of -100 means all cells are dead at the end of the experiment.
NCI-60 Human Tumor Cell Lines Screen was performed using the standard one-dose NCI protocol, which is described in more detail at https://dtp.cancer.gov/discovery_development/nci-60/default.htm.
Compounds with GIPRCNT values below 10 were considered active. Activity score was based on GIPRCNT using the following formula: […]
Score is 0 for GIPRCNT values of 100 or above, 50 for GIPRCNT values of 0, and 100 for GIPRCNT values of -100.

SMILES	growth
O=Cc1ccc(O)c2ncccc12	86.6%
CCOC(CN=Cc1cc(C)c2[nH]c3ccccc3c2c1C)OCC	113%
O=C(Nc1cccc2c(O)c(N=Nc3ccc(S(=O)(=O)Nc4nccs4)cc3)cc(N=Nc3ccc(S(=O)(=O)Nc4nccs4)cc3)c12)C(Cl)Cl	107%
Cc1ccc2c(c1)Sc1c(ccc3ccccc13)N2	67.6%
COc1ccc(N=Nc2ccc(O)c(=O)cc2)cc1	36.2%
COc1ccc(N=C(c2ccccc2)C2C(=O)c3ccccc3C2=O)cc1	112%
COc1cccc(-c2nc3sccn3c2-c2ccnc(NCCNS(=O)(=O)c3cccc(Cl)c3)c2)c1	64.2%
c1coc(-c2c3ccc(=[N+]4CCCCC4)cc-3oc3cc(N4CCCCC4)ccc23)c1	-96.5% (active)
COc1cccc(-c2nc3sccn3c2-c2ccnc(NCCNS(=O)(=O)c3cccc(F)c3)c2)c1	52%
COc1cc(-c2nn(-c3ccccc3)cc2-c2ccnc(NCCNS(=O)(=O)c3ccc(Cl)cc3)n2)ccc1Cl	34.1%
O=C(N/N=C/c1ccncc1)c1ccc(C(F)(F)F)nc1Nc1cccc(C(F)(F)F)c1	-40.3% (active)
O=C1NC(=Nc2ccc(Cl)cc2)S/C1=C\c1cn(-c2ccccc2)nc1-c1ccccc1	100%
O=C(/C=C/c1c(Cl)nc2sccn12)c1ccc(F)c(F)c1	85.6%
CN(C)CCC=C1c2ccccc2C(C)(C)c2ccccc21	10.4%
CNc1ccc(NC)c2c1C(=O)c1ccccc1C2=O	72.3%
COc1ccc(C2C(c3nn[nH]n3)=C(N)Oc3c2ccc2ccccc32)cc1 (stereo not given)	97.7%
COc1ccc(-c2ccc3c(c2)sc2nc(-c4ccc(F)cc4)cn23)cc1	29.3%
Cc1cc(C)c2c(-c3nnc(N)s3)cc(=O)oc2c1	108%
N#CC1=C(/N=C/c2ccccc2)Oc2c(ccc3ccccc23)C1c1ccccc1 (stereo not given)	-12.2% (active)
CCCCCCCC/C=C\CCCCCCCCOc1ccccc1CC(=O)NCC[N+](C)(C)C	33.7%

SMILES	growth
CC(C)CCC[C@@H](C)[C@H]1CC[C@H]2[C@@H](Nc3ccc(O)cc3)CCC[C@]12C	122%
COc1ccc(/C=c2\nc3n(-c4ccccc4)c4nc5c6c(sc5c(=N)n4n-3c2=O)CCCC6)cc1	105%
C[n+]1cc2c3c(ccc2c2ccc4cc5c(cc4c21)OCO5)OCO3	-82.1% (active)
CC1(C)OC2C(CO[Si](C)(C)C(C)(C)C)OC(n3c(I)c(C#C[Si](C)(C)C)c(=O)[nH]c3=O)C2O1 (stereo not given)	-51% (active)
CN(C)CCCn1c(=O)c2ccccc2c2ccccc21	68.2%
C[C@H]1[C@H]2[C@H]3CC[C@@H]4[C@@]5(C)C/C(=C/c6ccco6)C(=O)C(C)(C)[C@@H]5CC[C@@]4(C)[C@]3(C)CC[C@]23CO[C@]1(C)[C@@H](C(=O)/C=C\c1ccco1)C3	108%
C[n+]1cccc(CC(=O)NO)c1	110%
c1ccc2c(c1)nc(CN1CCOCC1)n1cc(N3CCCC3)nc21	99.8%
O=C(CCc1nnc(CN(c2ccccc2)c2ccccc2)o1)c1nc2ccccc2[nH]1	90.3%
COc1c(CCC[P+](c2ccccc2)(c2ccccc2)c2ccccc2)cc2c(c1OC)OCO2	24.1%
C=C(C)[C@@H]1CC[C@]2(C(=O)NC3CCCCC3)CC[C@]3(C)[C@H](CC[C@@H]4[C@@]5(C)CCC(=O)C(C)(C)[C@@H]5CC[C@]43C)[C@@H]12	107%
Cc1cccc(NC(=O)N/C(N)=N/c2nc(C)c(C)s2)c1	63.7%
O=C1Nc2ccc(F)cc2C12Nc1cc(Cl)ccc1S2 (stereo not given)	99.5%
N#C/C(=C/C=C/c1cccc(Cl)c1)S(=O)c1ccccc1 (stereo not given)	-88.7% (active)
COc1cc(/C=N/Nc2ncc(-c3cc4cc5c(cc4o3)OCO5)s2)cc(OC)c1OC	82.1%
COc1cccc(-c2nn(-c3ccccc3)cc2-c2ccnc(NCCCNC(=O)c3ccc(F)cc3)c2)c1	40.2%
C=C(C)[C@@H]1CC=C2c3sc(-c4ccc(C)cc4)nc3C[C@@H](C)[C@]2(C)C1	115%
CC1(C)CC(=O)C2=C(C1)N(c1ccc(OC(F)(F)F)cc1)C(N)=C(C#N)C2c1ccc(Cl)cc1 (stereo not given)	94.7%
Cn1c(-c2c(N)n(Cc3cccnc3)c3nc(C#N)c(C#N)nc23)nc2ccccc21	100%
CCC(CO)Nc1nc2ccc(Cl)cc2c2ccccc12 (stereo not given)	54.9%
